Compound activity as filed in PubChem.
L3MBTL1 inh = inhibitors of human L3MBTL1; AlphaScreen L3MBTL1–H3K9me1 peptide binding; Potency, µM (series often up to 57.1 µM), without a hit: at the top dose activity, negative = inhibition, hits mostly inhibitors; hit rate 0.66% among 230,000; AID 485360; Q9Y468; note: potency is the fitted concentration of half-maximal effect; % is set by controls: 0 for no effect and ±100 for the full control effect; nearly all actives have a fitted effect of over 60% in size
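L3MBTL1 50 nM + b-AHA-H3(1-15)K9me1 75 nM, 30 min RT; compound added, 30 min RT; streptavidin donor/Ni-chelate acceptor beads 10 ug/mL each final, 30 min RT dark; AlphaScreen read.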
HP1b binding inh = blocks HP1-beta chromodomain binding to methylated histone tails | AlphaScreen HP1-beta / biotin-H3K9me3 peptide binding | Potency, µM (titrated, usually from 114 µM), inactives show at the top dose activity change, negative = inhibition, actives largely listed as inhibitors | hit rate 0.56% among 390,000 | AID 540317; note: potency is the fitted concentration of half-maximal effect; nearly all actives have a fitted effect of over 70% in size
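Compound inhibition of the preformed complex between 50 nM HP1-beta and 50 nM biotinylated H3K9me3 peptide was read by AlphaScreen. Buffer was PBS pH 7.4 with 0.01% Tween-20. Incubations ran 30 min at room temperature, with 10 ug/mL donor/acceptor beads.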
BAZ2B inh = inhibitors of human BAZ2B bromodomain. Potency, µM (doses to about 114 µM), for inactives: at the top dose activity change, negative = inhibition, usual class: inhibitors. AID 504333. hit rate 4.4% among 360,000. Q9UIF8. AlphaScreen BAZ2B-H3K14Ac peptide displacement; note: potency is the fitted concentration of half-maximal effect; % is set by controls: 0 for no effect and ±100 for the full control effect; nearly all actives have a fitted effect of over 60% in size
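Inhibition is scored as reduced AlphaScreen emission. The BAZ2B/b-H3(5-23)K14Ac complex (50 nM each) in PBS pH 7.4, 0.01% Tween-20 meets compound (up to 110 uM) for 30 min at RT before bead addition.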
G9a inh = blocks human histone lysine methyltransferase G9a; G9a H3K9 monomethylation, AlphaScreen, 2 h; Potency, µM (highest dose often 102 µM), for inactives: at the highest dose activity, negative = inhibition, most hits filed as inhibitors; hit rate 8.8% among 350,000; AID 504332; note: potency is the fitted concentration of half-maximal effect; % is set by controls: 0 for no effect and ±100 for the full control effect; nearly all actives have a fitted effect of over 75% in size
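Using a bead-based AlphaScreen, monomethylated H3K9 product from 2 h room-temperature reactions (G9a 20 nM, peptide 500 nM, SAM 20 uM) was detected with 0.5 ug/mL rabbit anti-H3K9me1 antibody.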
PI5P4Ka inh = blocks human PI5P4K alpha kinase activity. hit rate 1.2% among 330,000. P48426. max response, %. PI5P4Kalpha enzyme, ADP-Glo luminescence, 60 min; stronger effect = lower value; active = max response of -50% or lower; inconclusive = between -30% and -50%; inactive = -30% or higher; note: value at the top dose of about 77 µM; % is set by controls: 0 for no effect and ±100 for the full control effect
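PI5P4Kalpha ADP-Glo assay; 5 microM ATP final; 60 min RT reaction; HEPES pH 7.4/EGTA/CHAPS, 5% DMSO; controls lacking substrate or enzyme; luminescent end-point.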
JMJD2A Tudor = blocks the human JMJD2A Tudor domain; O75164; Potency, µM (doses to about 114 µM), for the others: at the top dose activity change, negative = inhibition, hits mostly inhibitors; AID 504339; hit rate 4.4% among 390,000; AlphaScreen JMJD2A-Tudor / H3K4me3 peptide binding; note: potency is the fitted concentration of half-maximal effect; % is set by controls: 0 for no effect and ±100 for the full control effect; nearly all actives have a fitted effect of over 50% in size
Target sequence (O75164 whole entry, looked up, the tested form may be a part): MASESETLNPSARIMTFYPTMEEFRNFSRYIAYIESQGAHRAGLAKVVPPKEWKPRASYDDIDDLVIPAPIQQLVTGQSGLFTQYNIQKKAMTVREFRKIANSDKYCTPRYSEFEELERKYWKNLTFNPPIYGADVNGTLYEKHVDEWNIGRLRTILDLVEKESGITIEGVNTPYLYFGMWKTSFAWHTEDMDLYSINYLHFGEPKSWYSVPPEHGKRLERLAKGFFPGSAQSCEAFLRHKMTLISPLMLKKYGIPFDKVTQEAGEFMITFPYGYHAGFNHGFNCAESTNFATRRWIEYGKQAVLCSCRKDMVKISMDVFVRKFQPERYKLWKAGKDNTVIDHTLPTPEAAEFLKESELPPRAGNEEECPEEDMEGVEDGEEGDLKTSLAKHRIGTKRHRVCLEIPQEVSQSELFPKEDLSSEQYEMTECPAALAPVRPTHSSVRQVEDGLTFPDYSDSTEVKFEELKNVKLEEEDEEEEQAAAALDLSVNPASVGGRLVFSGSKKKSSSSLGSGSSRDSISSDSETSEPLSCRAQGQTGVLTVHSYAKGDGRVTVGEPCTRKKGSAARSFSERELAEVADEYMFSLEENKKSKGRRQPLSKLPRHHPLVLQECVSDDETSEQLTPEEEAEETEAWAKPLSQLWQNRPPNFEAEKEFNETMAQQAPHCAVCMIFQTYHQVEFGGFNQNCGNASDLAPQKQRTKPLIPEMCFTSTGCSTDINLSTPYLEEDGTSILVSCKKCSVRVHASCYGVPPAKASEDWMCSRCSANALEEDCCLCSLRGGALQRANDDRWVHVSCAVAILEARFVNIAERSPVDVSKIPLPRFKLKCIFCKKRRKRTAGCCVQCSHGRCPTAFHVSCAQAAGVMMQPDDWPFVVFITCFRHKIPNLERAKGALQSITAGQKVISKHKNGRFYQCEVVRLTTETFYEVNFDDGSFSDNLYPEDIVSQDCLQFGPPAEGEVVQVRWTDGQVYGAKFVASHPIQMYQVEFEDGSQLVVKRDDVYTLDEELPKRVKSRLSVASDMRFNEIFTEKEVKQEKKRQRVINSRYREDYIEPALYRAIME
Starred values were filed as active, the others as inactive; ? = inconclusive; · = no result shown; [ ] = another dose, or the depositor's remark. An excerpt weighted towards active compounds, which were near 11% of everything screened. Unless noted, calls come from the whole dose curve; as a rule, active = well fitted inhibition curve with a large enough effect; inconclusive = small, poorly fitted or top-dose-only effect; inactive = no such curve, though single readings can be large or run the other way.

SMILES	L3MBTL1 inh	HP1b binding inh	BAZ2B inh	G9a inh	PI5P4Ka inh	JMJD2A Tudor
CCOc1cc(Br)cc(C2NC(=O)c3c(sc4c3CCN(C)C4)N2)c1O (stereo unspecified)	·	10%	-24%	?	·	-33%
CCN1CCS/C1=C\C=C\C1=[N+](CC)CCS1	8%	45%	-20%	3.2µM*	1	-11%
COC(=O)[C@@]1(Cc2ccc(F)cc2)[C@H]2c3cc(C(=O)N(C)C)n(Cc4nc5ccccc5[nH]4)c3C[C@H]2CN1C(=O)c1ccccc1	-15%	-2%	?	50µM*	3	?
COc1ccc(Cl)cc1NC(=O)Cn1c(=O)c(-c2ccccc2NC(C)=O)nc2ccccc21	·	57%	?	-30%[59 µM]	·	-1%
Cc1cnc2c(c1SCC(=O)NCc1ccccc1Cl)c(=O)n(C)c(=O)n2C	·	25%	-4%	2%[59 µM]	·	-13%
CCCOc1ccc(C(=O)Nc2ccc(NC(=O)c3ccccc3)c(Br)c2)cc1	·	43%	-3%	-35%[59 µM]	·	-8%
CC(C)Oc1cccc(C(=O)Nc2ncn[nH]2)c1	?	54%	50µM*	·	-1	-20%
COc1ccc(C(=O)N2c3ccc(C)cc3C(C)(c3ccccc3)CC2(C)C)cc1 (stereo unspecified)	·	11%	-3%	2%[59 µM]	·	-18%
CC(C)n1c(SCC(=O)Nc2nncs2)nnc1-c1ccco1	·	-12%	50µM*	·	-74*	56µM*
O=C(Nc1cccc(Cl)c1)C1CCN(c2nc3ccccc3nc2C(F)(F)F)CC1	·	-7%	8%	7%[59 µM]	·	-12%
COc1ccccc1C(=O)NCC(c1ccco1)N1CCc2ccccc21 (stereo unspecified)	-10%	5%	50µM*	50µM*	-7	?
COc1ccc(NC(=O)CCN2CCN(S(=O)(=O)c3ccc(C(C)C)cc3)CC2)cc1	·	12%	-5%	24%[12.7 µM]	·	-14%
O=C(NCc1ccc(Cl)cc1)C1(c2cccs2)CCOCC1	·	38%	0%	-1%[59 µM]	·	-1%
Nc1nc(N)c2nc(-c3ccccc3)c(N)nc2n1	-2%	22%	12%	-4%[59 µM]	?	-20%
c1ccc(COc2cccc(CNCc3ccccn3)c2)cc1	-17%	40%	?	0%[12.7 µM]	0	-27%
O=C(Nc1ccc(N2CCOCC2)c(C(=O)O)c1)c1ccc(Br)cc1	·	33%	?	-37%[59 µM]	·	71µM*
O=C1[C@H]2[C@@H](C(=O)N1c1cc(Cl)cc(Cl)c1)[C@]1(C(=O)Nc3ccccc31)N1CCC[C@@H]21	2%	18%	?	?	·	-35%
CCCc1nc2ccccc2n2c(-c3ccc(C)cc3)c3c(=O)n(C)c(=O)n(C)c3c12	·	62%	4%	17%[59 µM]	·	10%
Cc1ccc(C)c(NC(=O)CSc2nnc(NC(=O)Nc3ccccc3)s2)c1	·	0%	-12%	7%[59 µM]	·	-15%
CC(C)Cn1c(-c2ccco2)n[nH]c1=S	·	-8%	?	7.1µM*	·	4µM*
CC1CCc2c(sc(NC(=O)CCCOc3ccc(C(C)(C)C)cc3)c2C(N)=O)C1 (stereo unspecified)	·	14%	6%	?	·	-6%
NC(=O)C1CCN(Cc2nc3ccccc3c(=O)[nH]2)CC1	·	6%	-35%	?	7	3.2µM*
Cc1cc(C)n(-c2cc(O)c(-n3nc(C)cc3C)cc2O)n1	-6%	?	-16%	28µM*	3	22µM*
CCc1ccc(CNC(=O)CN2C(=O)c3cccnc3Oc3ccc(Cl)cc32)cc1	·	14%	-5%	-5%[59 µM]	·	-7%
Cc1ccc(C)c(Nc2nnc(-c3ccc(C)c(S(=O)(=O)N4CCN(C)CC4)c3)c3ccccc23)c1	·	-2%	?	13µM*	·	?
COc1ccc(N2CCN(c3oc(-c4ccco4)nc3C#N)CC2)cc1	?	?	·	25µM*	16	32µM*
S=c1[nH]nc(-c2n[nH]c3c2CCC3)n1/N=C/C=C/c1ccco1	28µM*	-12%	?	·	-52*	5µM*
CC1CCC(C(=O)NNC(=O)c2cc(-c3ccco3)[nH]n2)CC1 (stereo unspecified)	·	27%	-21%	43%[59 µM]	-3	-17%
